A selection: hits, their analogues and other compounds. The true share with any hit is near 3%.
NALP1 yeast inh: blocks the NALP1 inflammasome reconstituted in yeast; S. cerevisiae NALP1/ASC/caspase-1 growth, X-gal OD620, 72 h; inhibition, % at 10 µM; 280,000 tested, 0.61% active; in the data active = inhibition mostly above about 24%, no sharp cut-off; inactive = mostly below about 32%
SUMO Mot1 rescue: blocks SUMOylation pathway, rescuing yeast Mot1-301 growth | S. cerevisiae Mot1-301 growth rescue, ATP luminescence, 38.5C; percent above DMSO median, 100 means doubled | growth rescue, % at 18.8 µM | 320,000 tested, 1% active | AID 2716;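 active = every valid replicate shows activation above 250% relative to neutral control wells; inactive = the rest, any valid replicate at or below 250%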;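 note: OY570 slx delta 5 strain wells were the positive control but not used for scaling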
CHT block: inhibitors of human choline transporter CHT; Q9GZV3; CHT-expressing cells, membrane potential dye, choline response; active compounds read low; B-score at 10 µM; 310,000 tested, 0.86% active;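 active = B-score over 3 SD under the library average, and starting fluorescence ratio not unusually high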;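 note: choline stimulus applied at its EC90 after an EC20 pre-addition; B-score computed on integrated fluorescence ratio after choline addition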
Target sequence (Q9GZV3 whole entry, looked up): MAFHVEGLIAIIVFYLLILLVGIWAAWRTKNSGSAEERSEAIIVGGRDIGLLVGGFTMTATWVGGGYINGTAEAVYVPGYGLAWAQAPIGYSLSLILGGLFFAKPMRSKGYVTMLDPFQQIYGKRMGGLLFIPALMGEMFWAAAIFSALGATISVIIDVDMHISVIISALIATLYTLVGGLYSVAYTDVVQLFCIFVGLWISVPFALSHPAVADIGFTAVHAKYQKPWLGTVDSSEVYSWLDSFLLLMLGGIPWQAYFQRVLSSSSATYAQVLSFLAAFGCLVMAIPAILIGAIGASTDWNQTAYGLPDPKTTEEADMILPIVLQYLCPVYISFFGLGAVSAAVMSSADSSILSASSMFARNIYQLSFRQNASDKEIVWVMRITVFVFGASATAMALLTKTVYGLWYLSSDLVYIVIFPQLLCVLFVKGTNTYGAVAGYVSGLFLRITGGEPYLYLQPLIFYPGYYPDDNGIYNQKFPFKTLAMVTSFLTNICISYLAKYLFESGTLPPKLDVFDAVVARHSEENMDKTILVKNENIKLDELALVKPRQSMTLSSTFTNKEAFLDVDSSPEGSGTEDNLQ
Bfl-1 A1 inh: inhibitors of the anti-apoptotic protein A1, read as caspase activation; 330,000 tested, 0.066% active; AID 2462; caspase activation, % (no concentration beside the values); MEF A1-2A-BIM cells, Caspase-Glo 3/7 luminescence, 3 h; percent of clofoctol response, vehicle zero;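 active = over half of replicate activation scores above 10%, or exactly half above 10 with the replicate mean above 10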
CHT allo act: allosterically activates the human high affinity choline transporter; Q9GZV3; CHT-expressing cells, membrane potential dye, choline EC20; active compounds read high; LV-AA mutant CHT in HEK293 cells; B-score at 10 µM; 310,000 tested, 0.49% active; AID 488977;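 active = initial fluorescence not abnormally high and integrated response B-score, plate-corrected, over 3 SD above library mean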
NALP3 yeast inh: blocks the NALP3 inflammasome reconstituted in yeast | Yeast reconstituted NLRP3/ASC/caspase-1, beta-gal luminescence, 24 h | inhibition, % at 10 µM | 330,000 tested, 0.39% active | AID 2825;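 active = inhibition of 50% or more; inactive = inhibition below 50%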;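 note: plate controls were induced DMSO wells for no effect and uninduced yeast grown without galactose for full effect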
Mot1 SUMO dose: yeast SUMO pathway inhibition in dose response; AID 493004; 2,300 tested, under 10 active; S. cerevisiae Mot1-301 galactose growth, ATP luminescence, 24 h; -100 = growth of slx-deleted rescue strain; growth activity, percent, % at 42 µM; shares compounds with SUMO Mot1 rescue;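 active = Signal drops as the depositor expects, and the fitted half-maximal dose is no more than ten times the top valid tested dose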;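 note: more negative values mean stronger growth rescue toward the control strain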
* hit, by the source's call; i = inactive; / = no result shown; + = active, no number.

SMILES | NALP1 yeast inh | SUMO Mot1 rescue | CHT block | Bfl-1 A1 inh | CHT allo act | NALP3 yeast inh | Mot1 SUMO dose
CCOC(=O)c1c(CC(C)C)csc1NC(=O)COC(=O)c1ccc(O)cc1 | / | / | / | / | / | 5 | /
CN(C)c1ccc(/C=C2\Oc3ccc(C#Cc4cccc(N)c4)cc3C2=O)cc1 | / | 12 | / | -1 | / | 0 | /
CCN(CC)c1ncnc2ccc(Br)cc12 | 1 | 410* | i | 0 | i | 25 | 0
CCN(C(=O)CCS(=O)(=O)c1ccc2c(c1)oc(=O)n2C)c1ccc(OC)cc1 | -2 | 378* | i | 0 | i | 23 | 0
Cc1nnc(SCC(=O)NCc2ccccc2Cl)[nH]c1=O | 20 | + | i | 1 | i | -3 | 1
Cc1c(Cl)c([N+](=O)[O-])nn1CC(=O)NC12CC3CC(CC(C3)C1)C2 | -15 | 952* | i | 0 | i | 21 | 0
CC1CC(C)(C)N(C(=O)CN2CCN(C)CC2)c2ccccc21 (centres undefined) | 32 | -8 | i | 0 | i | 12 | /
Cc1cccc(OCc2nnc(SCC(=O)O)n2-c2ccccc2)c1 | -2 | + | i | 1 | i | 11 | 1
CCOC(=O)C1=C(N)Oc2cc(C)n(CCc3ccc(OC)c(OC)c3)c(=O)c2C1c1cccnc1 (centres undefined) | 21 | / | i | 0 | i | 10 | /
Cc1ccc(NC(=O)CN2C(=O)N/C(=C\c3ccco3)C2=O)cc1 | / | -24 | / | 1 | / | 9 | /
COc1ccccc1CNC(=O)C1CCC(CNS(=O)(=O)c2ccc(C)cc2)CC1 (centres undefined) | 8 | 625* | i | -1 | i | 2 | 0
COc1ccc(N(C(=O)c2ccncc2)S(=O)(=O)c2ccc(F)cc2)cc1 | 14 | 451* | i | 0 | i | 23 | 0
CC1(C)C=C(c2ccc(O)cc2)CC(C)(C)N1 | -8 | 660* | i | 1 | i | -5 | 1
CC(=O)Nc1ccc(NC(=O)C(C)OC(=O)c2cccc(S(=O)(=O)N3CCCCCC3)c2)cc1 (centres undefined) | / | -15 | i | -1 | i | 19 | /
O=C(CCCC(=O)N(CC(=O)NC1CCCC1)c1cccc(F)c1)Nc1ccccn1 | 16 | 362* | i | 0 | i | 3 | 1
Cc1ccc(Nc2c([N+](=O)[O-])ccc3nonc23)cc1C | 4 | 44 | i | 0 | i | -14 | /
CC1=NN(c2ccccc2)C(=O)/C1=C/c1ccc(Cl)cc1 | 4 | 7 | i | 0 | i | 12 | /
Cc1ccccc1-c1cc(C(=O)NCc2cccc(Br)c2)nn1CC1CC(c2cccc([N+](=O)[O-])c2)=NO1 (centres undefined) | / | -10 | / | 1 | / | 17 | /
CCOC(=O)N1CCC(Nc2nc3ccccc3n3nnnc23)CC1 | 7 | 889* | i | 1 | i | 16 | 0
O=C(CCC1CCCN(C(=O)Cc2cccc(F)c2)C1)N1CCN(c2ccccn2)CC1 (centres undefined) | 25 | 426* | i | 0 | i | 0 | 0
COc1ccc(C(=O)COC(=O)CN2C(=O)c3ccccc3C2=O)c(OC)c1 | 2 | -11 | i | 0 | i | 14 | /
O=C(N/N=C/c1cccc(F)c1)c1ccc(Cl)cc1 | 10 | -4 | i | 0 | i | 29 | /
CCOc1ccc(C(=O)Nc2ccc(C(F)(F)F)n(C)c2=O)cc1 | 33 | + | i | 0 | i | 23 | 0
Cc1cccc(N2C(=O)CC(Sc3nc(C)cc(C)n3)C2=O)c1 (centres undefined) | 0 | 323 | i | 1 | i | 4 | /
Cc1cc(-c2ccc(Cl)cc2Cl)c(C#N)c(=O)[nH]1 | / | 418* | i | 0 | i | -14 | 1
CCCCn1c(=O)[nH]c(=O)c2c1nc(COc1ccc(C#N)cc1)n2CCC | -1 | 404* | i | 0 | i | 11 | 1
CN1CCN(C(=O)c2ccc3ccccc3c2)CC1 | 1 | -15 | i | -1 | i | 18 | /
Cc1cc2c(cc3c(=O)n(CC(=O)NCCCN4CC(C)CC(C)C4)ncn32)s1 (centres undefined) | -16 | 1 | i | 0 | i | -9 | /

Source: PubChem BioAssay (several laboratories)
